# In the supplement of paper PMC11417369:
# ± gives the standard deviation of the averaged measurements. Whole data set: some 25,000 sequences, median “ln(normalized median fluorescence intensity)” near 10, cut for the highest 2% near 12. This excerpt belongs to a sample that is enriched for the highest values.
# Test system: PfAP2-G AP2 domain (GST-tagged)
# Assay: gcPBM binding intensity (ln(normalized median fluorescence intensity)); higher = stronger DNA binding
# Outline: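 An Agilent 4 × 180k array of primer-extended double-stranded 36-bp intergenic genomic probes, with negative controls, was incubated for 1 h with GST-tagged P. falciparum DNA-binding domains expressed in E. coli. Alexa488 anti-GST antibody detected bound protein, scanned at 488 nm. Binding intensity is the highest Masliner-normalised natural-log median intensity across replicate spots of either probe orientation.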
row,Sequence,gcPBM binding intensity (ln)
1,TACATAAACATTTATACACACATTATATATACATAT [CACACA_site8028],10.12 ± 0.064
2,AGGACTAATATTTGAACACACATATAACATATACAT [CACACA_site7803],9.95 ± 0.085
3,AAAAGACATTTTTTTTTATAAATACACACGTACGTG [TGCATGCA_negctrl_site281],11.1 ± 0.72
4,ATATATATATATAAATGTACATTGTGTGTTGTAAGA [XGTACX_site2434],10.8 ± 0.38
5,TATTCCAAAAATGTGTGTACATAAATACAATATTAT [XGTACX_site2653],11.4 ± 0.89
6,ATTAGGCATATTTTCTGTACACAATAATAAAAAAAA [XGTACX_site3957],11.6 ± 0.91
7,CTTTATAATATTTGTTGTACACAAATATAACATATT [XGTACX_site709],11.6 ± 1.1
8,AAAAAATGAAAAAACTGTACGCAATTTTGTTTTTAT [XGTACX_site2299],11.7 ± 1.2
9,AAATTATATATAAAATGTACATATGTAGGTAATTTT [XGTACX_site5047],10.9 ± 0.49
10,TTATAATTAAGATATAATCAATAATAACAAATGAAC [CACACA_negctrl_site1690],9.84 ± 0.014
11,TGTACGAGTCGTAGAGTGCAGTCTGGAGAAACGTAC [GTGCAC_site9682],11 ± 0.47
12,TTTTCAATATATATTTGTACTTTATTTTATGATATT [GTGCAC_negctrl_site732],11.2 ± 0.75
13,TAATATGAAAAGTGTACACACGCACAGACAAAAAAA [CACACA_site5594],11.6 ± 0.95
14,ATTTATATATATGTATGTACGTATGTGTGTATATGT [XGTACX_site7587],11.4 ± 0.88
15,ATAAACAGATAAAAGGGTACACACATATATACATGT [XGTACX_site452],11.4 ± 0.84
16,ACGTAATAAAATAGTTGTACAACTTTTTATAATATA [XGTACX_site4393],11.8 ± 1.1
17,TCTTTAAATTTCTCAACACACAGTTATAAAAAATAA [CACACA_site2856],9.8 ± 0.085
18,TTTTTTTTAAAACTATGTACGTAAAAATTGTAGTTT [XGTACX_site2302],11.7 ± 0.91
19,ATCTTAGTTGAAATATAGAATTTATAATAAAAGTTA [GTGCAC_negctrl_site122],9.595 ± 0.064
20,ATATATATATATATATGTACATAATGCATATAATAT [XGTACX_site6142],11.1 ± 0.52
21,TCGTATTTAAAATGTAGTACATAATTTGAAAAATAA [XGTACX_site5832],11.6 ± 0.83
22,AACAGACATAGACACACACACATATATTTATTTATA [CACACA_site7571],10.11 ± 0.085
23,ATAAAATAATCTTATGCACACCAAAAATTTATATAA [CACACA_site8332],10.2 ± 0.12
24,TTACACATATTATATATATATAAAAAAAAAAAATAT [CACACA_negctrl_site1684],9.82 ± 0.29

row,Sequence,gcPBM binding intensity (ln)
1,CAACATTTATATTTTACACACATCATTTAAGCGCTT [CACACA_site992],10.09 ± 0.078
2,TGGTGTTTTTTTTAATGTACTTATAAAATAATACAT [XGTACX_site6574],11.4 ± 0.83
3,GCCCCCTAAAAAATTACACACGAAAAAAATGAATTT [CACACA_site9128],11.7 ± 1.2
4,AACAAATACGGACACACACACACACTAGAAAAAAAA [CACACA_site4442],11.4 ± 0.86
5,ATTGTTTATATTGATTGTACTCATTTTTTTTTTATT [XGTACX_site1946],11.5 ± 0.99
6,AAAATTAATGTTGGTTGTACAAAAATTAAATATGGT [XGTACX_site66],11.3 ± 0.75
7,ATAACAAATATGATAGCATGCTACATATTACAACTT [TGCATGCA_site524],9.71 ± 0.16
8,CCAAAAAATATATGTAGTACTACATTATTAAATATG [XGTACX_site5128],11.6 ± 0.83
9,ATAAATACTTTTTGGTGTACACTTTTAAATGAAAAA [XGTACX_site3042],11.8 ± 1
10,TATACATTTATGTACACACACATATCTGTATATTTA [CACACA_site5617],11.5 ± 0.97
11,TTTTTTTTTTTAATATGTACGTAAAATAAGTTTAAA [XGTACX_site6495],11.4 ± 0.95
12,ATAAATATTTACAAAAGTACACATAACTTTAGATAT [XGTACX_site1685],11.4 ± 0.9
13,CTTATACTTCTACATCGTACAAAAGATGGTATAATT [XGTACX_site2698],10.8 ± 0.43
14,ATTTTAAATATTTGTGGTACCCCTTTTTTGTAACAA [XGTACX_site5590],11.8 ± 1.1
15,TAATATATTTATAAGTGTACACATTATATAAATCCC [XGTACX_site8875],11.7 ± 0.74
16,ATATATATATATATATGTACACATATATTTCTTTTC [XGTACX_site3443],11.4 ± 0.91
17,ATTAACACATTTAAGTGTACATATATAAATATATAT [XGTACX_site7098],11.4 ± 0.83
18,AACACTACATAAAACTGTACAATAGTATTTTATTAT [XGTACX_site996],10.9 ± 0.49
19,ATGTATATTTTTAAAAGTACAGAATTTTCATATGAA [XGTACX_site5754],11.3 ± 0.93
20,AAAAAAAAAAAAAAAGGTACACAAATACGTCCTGCA [XGTACX_site3354],11.5 ± 0.74
21,GAAATGTGTAGACACGCACACACAAAAAAATATATA [CACACA_site2912],10.2 ± 0.34
22,CATTTAAAATTTGTTTGTACATATATATATATATAT [XGTACX_site6729],11 ± 0.66
23,ATATATATTTTTATAACACACAATGATGTACATTAC [CACACA_site1076],11.3 ± 0.84
24,TATTTCTGATTATTTTGTACACATTATATATAATGC [XGTACX_site6990],11.2 ± 0.83

row,Sequence,gcPBM binding intensity (ln)
1,AAAAAAAAAAAAAAAAGTACACAAATTTTAAAAATT [XGTACX_site3006],11.6 ± 0.88
2,ATTAAAAAAATATACGCACACAAAATGTAATAACAA [CACACA_site2439],10.4 ± 0.21
3,ATATATATCGGACACACACACATGTTTTAAAACTAT [CACACA_site4218],10.9 ± 0.64
4,ATATGTATTAAGTGTACACATATAATGGGTTTTCTT [CACACA_site5328],11.6 ± 0.73
5,ATATACACACAAAAACGTACACATATATATATGTAT [XGTACX_site2673],11.7 ± 0.86
6,TTTGTTTTATGTGGTTGTACACAAATACAATTTAAA [XGTACX_site5156],11.6 ± 1.1
7,TTAAGATGCATAAATACATGCAAAGTAAATAATTCT [TGCATGCA_site517],9.88 ± 0.014
8,AAACAACATGGACACGCACACACAAAAAAAGCATGC [CACACA_site73],11 ± 0.48
9,TCTTTTGCCCAAAAAGGTACACACCACAATTTAAAT [XGTACX_site1482],11.4 ± 0.88
10,TTACATATTATACGAAGTACGTACAAATACTTATAT [XGTACX_site8598],11.7 ± 0.81
11,CAAACCTATATACAAACATGCAATCCACATATTGGT [TGCATGCA_site756],9.99 ± 0.13
12,AAATAAATAAGAAACGCATGCATATATAATATATAA [TGCATGCA_site326],9.83 ± 0.057
13,TTCAATATACATATGTGTACTAAAATAAATAGAAAA [XGTACX_site5708],11.3 ± 0.83
14,AACATATTAATGTACACACACCCACGCACAAACAAA [CACACA_site7320],11.5 ± 0.91
15,TATATTTTATATTAGTGTACAAATTTCATTTTTCAT [XGTACX_site2204],11 ± 0.5
16,TATATATTCATGTGTACACACAAAAAAAAATAAAGT [CACACA_site2207],11.7 ± 0.9
17,TATTTATAATAGTGTACACAATTATAAACTGAATAT [CACACA_site6041],11.7 ± 0.89
18,CGAAACCATATGTACACACACATATATAAATATGTA [CACACA_site7082],11.3 ± 0.88
19,TTTCCTGGTCAAGGGGTTACGGTTACGTCCTCTTGC [CACACA_negctrl_site856],10.7 ± 0.49
20,TACACCCACCCACATACACACACATACACATATATA [CACACA_site8503],10.3 ± 0.35
21,TGAAAATAGTTAATTTGTACACAAAAATTAAGAAAA [XGTACX_site5794],11.2 ± 0.8
22,TTTCATTTTAGAAGTACACACAAAAAATAAAATAAT [CACACA_site2141],11.6 ± 0.92
23,TAAAATATATTTTTCTGTACACAAAAATATATTAAA [XGTACX_site2813],11.5 ± 0.96
24,GTAATAATTTTTTGTAGTACACAAAAATTCATATTT [XGTACX_site2699],11.7 ± 1.1

row,Sequence,gcPBM binding intensity (ln)
1,ATATATAAAATATATTGTACATTAACATATATATTT [XGTACX_site2055],10.7 ± 0.43
2,AAAAAAAAAAAAATGTAATTTTTTAATTATTTATAT [GTGCAC_negctrl_site436],9.47 ± 0.11
3,TAAAAATGGGTATGTACACACTTTATTTTTAATACA [CACACA_site5404],11.5 ± 0.92
4,ATGTATATATATTTGTGTACATATTTAGGAAATAAA [XGTACX_site2904],11.6 ± 1
5,AAACATGATTATTATAGTACAATTATAATTATTATA [XGTACX_site2590],10.8 ± 0.59
6,TATATTAAAATTTACTGTACTTTTTTTATTTTAAAA [XGTACX_site4077],11.6 ± 1.1
7,AATGTAAAATATAAATGTACATATATATATATATAT [XGTACX_site5071],11 ± 0.45
8,ATATAATTACATTGATGTACACGAAATGATTAACAT [XGTACX_site5183],11.7 ± 1.1
9,TTTTTTGAAAATAAAAGTACAAATTTTATATTTAAA [XGTACX_site2758],11 ± 0.88
10,TATTACCCATATTATACACACATATATTATATATAT [CACACA_site1567],10.3 ± 0.2
11,GTATATATATTTGTACGTACATATTGTTGTAAACAC [XGTACX_site8833],11.7 ± 0.71
12,TTTTCATTTGAAAGTCGTACAAGTTCGAAAAAAGGA [XGTACX_site6840],11.6 ± 1.2
13,AATTTACACGTACGTGTACACACAAAAATATGTTTT [CACACA_site8242],11.8 ± 1
14,AAAAAATACTTATAAAGTACTAATATATATAAGCAG [XGTACX_site743],10.9 ± 0.48
15,CACAGACACCCATACACACACATACCCATATATATA [CACACA_site5023],10.4 ± 0.26
16,AAATAAGAAAAAGCGCGTACACATAACATTTTTATA [XGTACX_site8807],11.7 ± 0.93
17,ATGTGATAGAAGTACACACACATATGTATTTATAAT [CACACA_site5075],11.7 ± 1.1
18,TATTTATATAGGTATACACACATACAAATATGTAAA [CACACA_site7705],10 ± 0.28
19,TGAATAAATAAGATACGTACACACATATACAAAATA [XGTACX_site7758],11.5 ± 0.83
20,TACCTAATATGTTATACACACATTAGAAGTACATAT [CACACA_site5375],11.6 ± 1.1
21,TTTATATGTATTAAGTGTACACATATAATGTGTTTG [XGTACX_site6629],11.5 ± 0.86
